# The campaign covered roughly 37,000 compounds. About 2,800 (7.6%) were called active. About 1% were inconclusive and are not listed. Cut-off read from the data, not from the text of the source: active = inhibition above about 80%; inconclusive = no clear call, values can overlap the other calls; inactive = below that. The entries come from a sample that favours actives as a whole.
# Assay: NOMO-1 AML cell viability reduction, primary screen, STK33 inhibitor project, CellTiter-Glo luminescence (AID 2330)
# Conditions: NOMO-1 AML viability, 72 h, active compounds read high, concentration not given here
row,Compound,inhibition
1,CC(C)NC(=O)N(C)C[C@H]1Oc2c(NC(=O)C3CCCCC3)cccc2C(=O)N([C@@H](C)CO)C[C@H]1C,-7.34% (inactive)
2,C[C@H]1O[C@@H](O[C@H]2[C@@H](O)C[C@H](O[C@H]3[C@@H](O)C[C@H](O[C@H]4CC[C@]5(C)C6C[C@@H](O)[C@]7(C)[C@@H](C8=CC(=O)OC8)CC[C@]7(O)C6CC[C@@H]5C4)O[C@@H]3C)O[C@@H]2C)C[C@H](O)[C@@H]1O (some centres not stated),112% (active)
3,COc1ccc(OC)c(S(=O)(=O)N(C)CC(=O)Nc2cccc(Cl)c2C)c1,-0.499% (inactive)
4,COC(=O)c1c(NC(=O)c2cc(-c3ccccn3)nc3c(C)cc(C)cc23)sc(C)c1C,19.6% (inactive)
5,C[C@H](CO)N1C[C@H](C)[C@H](CN(C)S(=O)(=O)c2cn(C)cn2)Oc2c(NC(=O)c3ccncc3)cccc2C1=O,29.1% (inactive)
6,O=C(CSc1nnc(-c2ccccc2)c(-c2ccccc2)n1)Nc1ccccc1,1.52% (inactive)
7,C[C@@H]1CN([C@H](C)CO)C(=O)c2cccc(NS(=O)(=O)c3ccc(Cl)cc3)c2O[C@@H]1CN(C)CC1CC1,0.793% (inactive)
8,C[C@H](CO)N1C[C@H](C)[C@H](CN(C)Cc2ccc(C(=O)Nc3ccccc3N)cc2)Oc2ccc(NS(C)(=O)=O)cc2C1=O,50.3% (inactive)
9,COc1ccc(NC(=O)Nc2ccc3c(c2)CC(=O)N([C@@H](C)CO)C[C@H](C)[C@@H](CN(C)S(=O)(=O)c2cn(C)cn2)O3)cc1,-12.8% (inactive)
10,COc1ccc(N(CC(=O)Nc2ccccc2F)S(C)(=O)=O)cc1,40.4% (inactive)
11,CCOC(=O)c1nnn(-c2nonc2-n2cccc2)c1CN1CCOCC1,24.9% (inactive)
12,CC1(C)C2CC[C@]3(C)C(C(=O)C=C4[C@@H]5C[C@@](C)(C(=O)O)CC[C@]5(C)CC[C@]43C)[C@@]2(C)CC[C@@H]1O (some centres not stated),63.8% (inactive)
13,C=CC(C)(O)CCC1(C)C2=C(C(OC(C)=O)C(OC(C)=O)C1C)C(C)(C)CCC2 (configuration not stated),115% (active)
14,C=CC1(C)C=C2CCC3C(C)(C)C(O[C@@H]4O[C@@H](CO)[C@H](O)[C@H]4O)CCC3(C)C2CC1O[C@@H]1O[C@H](C)[C@@H](OC)[C@H](O)[C@H]1O (some centres not stated),14% (inactive)
15,C[C@H](CO)N1C[C@H](C)[C@H](CN(C)Cc2ccc(C(F)(F)F)cc2)Oc2ccc(N(C)C)cc2CC1=O,14.9% (inactive)
16,C[C@H]1CN([C@@H](C)CO)C(=O)c2cc(NC(=O)Cn3cnnn3)ccc2O[C@@H]1CN(C)S(=O)(=O)c1cccs1,-7.03% (inactive)
17,C[C@H](CO)N1C[C@H](C)[C@@H](CN(C)Cc2ccc3c(c2)OCO3)Oc2c(NC(=O)C3CCOCC3)cccc2C1=O,20.1% (inactive)
18,COCc1nc2c([nH]1)C(c1ccccc1COc1ccc(Cl)cc1)C(C#N)=C(N)O2 (configuration not stated),111% (active)
19,C/C=C(/C)C(=O)O[C@H]1CC(C)(C)C[C@H]2C3=CCC4[C@@]5(C)CC[C@H](O[C@@H]6O[C@H](C(=O)O)[C@@H](O[C@@H]7O[C@H](CO)[C@H](O)[C@H](O)[C@H]7O[C@@H]7O[C@H](CO)[C@@H](O)[C@H](O)[C@H]7O)[C@H](O)[C@H]6O[C@@H]6O[C@@H](C)[C@H](O)[C@@H](O)[C@H]6O)C(C)(C)C5CC[C@@]4(C)[C@]3(C)[C@@H](OC(C)=O)[C@@H](O)[C@@]12COC(C)=O (some centres not stated),121% (active)
20,CC1OC(OC2C(OC3C(O[C@H]4CC[C@@]5(C)C(CC[C@]6(C)C5CC=C5[C@@H]7CC(C)(C)C[C@@H](O)[C@]7(C)CC[C@]56C)C4(C)C)OC(C(=O)O)C(O)C3O)OC(CO)C(O)C2O)C(O)C(O)C1O (some centres not stated),25.4% (inactive)
21,C[C@@H]1CN([C@@H](C)CO)C(=O)c2cccc(NC(=O)c3cnccn3)c2O[C@H]1CN(C)S(=O)(=O)c1cccs1,9.49% (inactive)

row,Compound,inhibition
1,C[C@@H]1CN([C@@H](C)CO)C(=O)c2cc(NS(=O)(=O)c3cn(C)cn3)ccc2O[C@@H]1CN(C)Cc1ccc(C(=O)Nc2ccccc2N)cc1,5.34% (inactive)
2,COc1cc(-c2coc3cc(O[C@@H]4O[C@H](CO)[C@@H](O)[C@H](O)[C@H]4O)c(OC)c(O)c3c2=O)cc(O)c1OC,-24% (inactive)
3,C[C@H]1CN([C@@H](C)CO)C(=O)c2cccc(NS(C)(=O)=O)c2O[C@@H]1CN(C)C(=O)Nc1ccc(F)cc1,-0.485% (inactive)
4,COC(=O)c1cc(C)sc1NC(=S)Nc1ncn(Cc2ccc(F)cc2Cl)n1,109% (active)
5,C[C@@H]1CN([C@H](C)CO)C(=O)c2cccc(NC(=O)NC3CCCCC3)c2O[C@@H]1CN(C)CC1CCCCC1,-0.946% (inactive)
6,NC(=O)CSc1nnc(-c2ccccc2F)n1-c1ccccc1,26.5% (inactive)
7,C[C@H]1CN([C@@H](C)CO)C(=O)Cc2cc(NC(=O)C3CC3)ccc2O[C@H]1CN(C)S(=O)(=O)c1ccc(Cl)cc1,125% (active)
8,COc1ccc(CN(C)C[C@@H]2Oc3ccc(NC(=O)Nc4cccc5ccccc45)cc3C(=O)N([C@H](C)CO)C[C@H]2C)cc1,-6.53% (inactive)
9,N#C/C(=C\c1ccc(O)c(O)c1)C(N)=O,44.4% (inactive)
10,C[C@H](CO)N1C[C@H](C)[C@H](CN(C)Cc2ccncc2)Oc2ccc(NC(=O)Cc3cn(C)c4ccccc34)cc2CC1=O,6.89% (inactive)
11,COC(=O)c1ccccc1NC(=O)CN(c1ccc2c(c1)OCCO2)S(C)(=O)=O,-1.24% (inactive)
12,C[C@@H]1CN([C@@H](C)CO)C(=O)Cc2cc(NC(=O)C3CCCCC3)ccc2O[C@@H]1CN(C)Cc1ccncc1,15.8% (inactive)
13,C=C1C(=O)O[C@H]2C3=C(C)C[C@H](OC(C)=O)C[C@]3(C)CC[C@@H]12,122% (active)
14,COc1ccc(S(=O)(=O)Nc2ccc3c(c2)C(=O)N([C@H](C)CO)C[C@H](C)[C@@H](CN(C)Cc2ccc(-c4ccccc4)cc2)O3)cc1,39.1% (inactive)
15,C[C@H](CO)N1C[C@H](C)[C@@H](CN(C)Cc2ccc(Cl)c(Cl)c2)Oc2ccc(NS(=O)(=O)c3ccccc3)cc2C1=O,20.4% (inactive)
16,COc1ccc(OC)c(NC(=O)c2cnn(-c3ccccc3Cl)c2NC(=O)c2ccco2)c1,21.2% (inactive)
17,O=C(O)CCSc1nnc2c(n1)[nH]c1ccccc12,16.8% (inactive)
18,C[C@H](CO)N1C[C@H](C)[C@H](CN(C)S(=O)(=O)c2ccc(Cl)cc2)Oc2c(NS(C)(=O)=O)cccc2C1=O,9.14% (inactive)
19,C[C@@H]1CN([C@H](C)CO)C(=O)Cc2cc(NC(=O)c3ccncc3)ccc2O[C@H]1CN(C)S(=O)(=O)c1cccs1,13.9% (inactive)
20,Cc1ccccc1NC(=O)CSc1nnc(-c2ccc([N+](=O)[O-])cc2)n1C,-7.25% (inactive)
21,COc1ccc(N(Cc2cc3ccccc3[nH]c2=O)C(=O)c2cccc(OC)c2)cc1,-11% (inactive)

row,Compound,inhibition
1,C[C@H]1CN([C@@H](C)CO)C(=O)c2cc(NC(=O)Cn3cnnn3)ccc2O[C@H]1CN(C)Cc1ccc(C(=O)O)cc1,30.7% (inactive)
2,Cc1cc(C(=O)Nc2cccc3c2O[C@@H](CN(C)Cc2ccc4c(c2)OCO4)[C@@H](C)CN([C@@H](C)CO)C3=O)n(C)n1,9.25% (inactive)
3,C/C=C(/C)C(=O)O[C@H]1CC(C)(C)C[C@H]2C3=CCC4[C@@]5(C)CC[C@H](O[C@@H]6O[C@H](C(=O)O)[C@@H](O[C@@H]7O[C@H](CO)[C@H](O)[C@H](O)[C@H]7O[C@@H]7O[C@H](CO)[C@@H](O)[C@H](O)[C@H]7O)[C@H](O)[C@H]6O[C@@H]6O[C@@H](C)[C@H](O)[C@@H](O)[C@H]6O)C(C)(C)C5CC[C@@]4(C)[C@]3(C)[C@@H](O)[C@@H](O)[C@@]12CO (some centres not stated),119% (active)
4,COc1ccc(NC(=O)N(C)C[C@@H]2Oc3ccc(NS(C)(=O)=O)cc3C(=O)N([C@@H](C)CO)C[C@@H]2C)cc1,22.3% (inactive)
5,CC(=O)Nc1ccc(S(=O)(=O)N2CCCC2C(=O)O)cc1 (configuration not stated),27.5% (inactive)
6,COC(=O)C(C)N(C#N)c1nc(C)nc(C)n1 (configuration not stated),113% (active)
7,C[C@@H]1CN([C@H](C)CO)C(=O)c2cccc(NS(=O)(=O)c3ccc(F)cc3)c2O[C@@H]1CN(C)C(=O)Nc1ccc(C(F)(F)F)cc1,101% (active)
8,C[C@H]1CN([C@@H](C)CO)C(=O)c2cccc(NC(=O)Nc3ccc(C(F)(F)F)cc3)c2O[C@@H]1CN(C)Cc1ccccc1,72.2% (inactive)
9,C[C@H](CO)N1C[C@H](C)[C@H](CN(C)Cc2ccc3c(c2)OCO3)Oc2c(NC(=O)NC3CCCCC3)cccc2C1=O,42.4% (inactive)
10,C[C@H]1CN([C@@H](C)CO)C(=O)Cc2cc(NS(=O)(=O)c3cccs3)ccc2O[C@@H]1CN(C)Cc1ccc(Oc2ccccc2)cc1,78.4% (inactive)
11,C=C1CCC(C)C(C)(CCC2=CC(OC)OC2=O)C/C=C\C=C\1C(=O)O (configuration not stated),9.74% (inactive)
12,COc1ccc(CN(C)C[C@H]2Oc3ccc(NS(=O)(=O)c4c(C)noc4C)cc3CC(=O)N([C@H](C)CO)C[C@H]2C)cc1,5.72% (inactive)
13,COC(=O)c1ccc(NC(=O)CN(c2ccc(C)c(Cl)c2)S(C)(=O)=O)cc1,-3.13% (inactive)
14,CC(C)NC(=O)Nc1cccc2c1O[C@H](CN(C)S(=O)(=O)c1ccccc1)[C@@H](C)CN([C@@H](C)CO)C2=O,6.74% (inactive)
15,CCCn1c2ccccc2c2nnc(SCC(=O)Nc3cccc4ccccc34)nc21,9.77% (inactive)
16,Cc1noc(C)c1NC(=O)Nc1ccc2c(c1)C(=O)N([C@H](C)CO)C[C@H](C)[C@@H](CN(C)Cc1ccc3c(c1)OCO3)OCCCC[C@@H](C)O2,0.0539% (inactive)
17,COC(=O)c1sc(SC)c(-c2ccn(S(=O)(=O)c3ccc(Cl)cc3)n2)c1C,-4.42% (inactive)
18,COc1ccc(NC(=O)N(C)C[C@@H]2Oc3c(NC(=O)NC4CCCCC4)cccc3C(=O)N([C@H](C)CO)C[C@H]2C)cc1,-1.16% (inactive)
19,C[C@H]1CN([C@@H](C)CO)C(=O)c2cc(NC(=O)Cc3cn(C)c4ccccc34)ccc2O[C@H]1CN(C)CC1CCCCC1,15% (inactive)
20,Cc1noc(C)c1NC(=O)Nc1ccc2c(c1)CC(=O)N([C@H](C)CO)C[C@@H](C)[C@@H](CN(C)Cc1ccc(C(F)(F)F)cc1)O2,25.7% (inactive)
